# Data from publication PMC4336329 (PLoS ONE, 2015).
# Hit rate of the full screen: of about 310,000 compounds, about 14,000 (4.5%) showed an effect of 50% or more. Effects have a minus sign here. The entries come from a sample that favours strong results as a whole.
# Molecular target: human ether-à-go-go-related gene (hERG) potassium channel (human, UniProt Q12809)
# Test: primary screen, population patch clamp on CHO cells stably expressing hERG; higher = less effect of the substance
# 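Further: peak tail current of the secondary pulse compared with the same well before compound.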
# human ether-à-go-go-related gene (hERG) potassium channel, sequence (Q12809 whole entry, looked up): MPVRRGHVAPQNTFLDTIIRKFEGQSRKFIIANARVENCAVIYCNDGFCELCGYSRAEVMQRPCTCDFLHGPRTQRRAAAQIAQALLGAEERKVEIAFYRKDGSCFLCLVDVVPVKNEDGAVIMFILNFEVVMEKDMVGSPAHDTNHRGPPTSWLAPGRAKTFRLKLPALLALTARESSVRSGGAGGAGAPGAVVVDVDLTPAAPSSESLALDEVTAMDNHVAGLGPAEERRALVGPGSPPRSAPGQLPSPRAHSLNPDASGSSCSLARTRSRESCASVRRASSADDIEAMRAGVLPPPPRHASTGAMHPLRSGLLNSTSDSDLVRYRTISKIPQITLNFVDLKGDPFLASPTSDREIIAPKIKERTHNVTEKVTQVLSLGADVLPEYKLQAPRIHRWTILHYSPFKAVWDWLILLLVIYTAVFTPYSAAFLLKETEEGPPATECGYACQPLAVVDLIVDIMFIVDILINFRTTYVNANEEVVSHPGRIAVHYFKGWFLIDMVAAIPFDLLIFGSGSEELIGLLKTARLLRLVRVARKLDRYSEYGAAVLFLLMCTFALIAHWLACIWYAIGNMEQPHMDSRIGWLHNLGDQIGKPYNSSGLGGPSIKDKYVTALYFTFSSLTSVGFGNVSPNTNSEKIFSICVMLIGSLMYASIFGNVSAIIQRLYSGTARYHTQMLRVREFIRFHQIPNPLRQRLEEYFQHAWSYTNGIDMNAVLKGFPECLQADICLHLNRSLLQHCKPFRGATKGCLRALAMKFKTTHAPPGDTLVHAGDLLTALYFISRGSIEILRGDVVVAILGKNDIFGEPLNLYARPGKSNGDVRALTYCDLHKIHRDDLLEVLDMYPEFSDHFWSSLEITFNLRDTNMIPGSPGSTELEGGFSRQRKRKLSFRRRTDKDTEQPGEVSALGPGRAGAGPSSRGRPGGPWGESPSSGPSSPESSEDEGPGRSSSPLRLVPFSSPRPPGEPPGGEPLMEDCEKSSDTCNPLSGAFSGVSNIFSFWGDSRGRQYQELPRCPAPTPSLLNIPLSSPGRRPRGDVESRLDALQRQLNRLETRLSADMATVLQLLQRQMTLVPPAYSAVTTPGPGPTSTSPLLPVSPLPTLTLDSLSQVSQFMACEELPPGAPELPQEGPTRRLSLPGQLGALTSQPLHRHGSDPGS
row,SMILES,"hERG current change (%, negative = inhibition) at 10uM"
1,Cc1nnc2n(c1=O)N=C(c1ccc(Cl)cc1)CS2,6.25%
2,Cc1ccc(C(=O)c2cc([N+](=O)[O-])ccc2N2CCN(C)CC2)cc1,-64.5%
3,O=C(COC(=O)c1ccccc1NS(=O)(=O)c1cccs1)NCC12CC3CC(CC(C3)C1)C2,5.15%
4,Cl.Clc1ccc(-c2ccc(CNCC3CCCO3)o2)cc1 (centres unmarked),-62.4%
5,O=C(CN1CCC(n2nnc3ccccc32)CC1)Nc1ccc2c(c1)CCC2,-39.3%
6,COc1ccc(CC(=O)NC(C)CCc2ccccc2)cc1OC (centres unmarked),8.96%
7,Cc1ccc(NC(=O)c2c([N+](=O)[O-])c(C(C)(C)C)nn2C)c(C)c1,20.7%
8,COc1cc(OC)c(OC)cc1/C=C(\C#N)C(=O)NCc1cccs1,20.6%
9,CC1CCCCN1CC(=O)Nc1ccc(N2CCCCCC2)cc1.O=C(O)C(=O)O (centres unmarked),-13.2%
10,CCC(COC)NCc1cn(-c2ccc(F)cc2F)nc1-c1ccccc1C (centres unmarked),-18%
11,CCOC(=O)N1CCN(C(=O)c2cc3cc(Cl)ccc3[nH]2)CC1,-15.7%
12,Cc1nc2ccccc2c(=O)n1NC(=O)/C=C/c1ccc(Br)cc1,-1.3%
13,CCOC(=O)/C(=C\c1c[nH]c2ccccc12)NC(C)=O,0.157%
14,Cc1ccc(CNC(=O)c2cc3c(=O)n4ccccc4nc3n(Cc3ccco3)c2=N)cc1,-75.5%
15,O=C(Nc1cccc2ncccc12)c1cccnc1,14.5%
16,O=C(O)CCCC(=O)N1N=C(c2c(-c3ccccc3)c3cc(Cl)ccc3[nH]c2=O)CC1c1cccs1 (centres unmarked),23.2%
17,OCCNCCCCOc1ccc(F)cc1,4.18%
18,Cc1ccc(NC(=O)c2cn(CCC#N)nc2-c2ccc3c(c2)OCCO3)c([N+](=O)[O-])c1,-33.9%
19,CCN(CC)CCCNC(=O)c1oc2ccc3c(c2c1C)C(O)CC(C)(C)O3 (centres unmarked),-4.08%
20,Cc1cc(OCC(=O)NC2CCS(=O)(=O)C2)c2c3c(c(=O)oc2c1)CCC3 (centres unmarked),-3.87%
21,Cc1ccc(S(=O)(=O)N/N=C/c2cn(C)nc2C)cc1,-2.68%
22,COc1ccc(OC)c(NC(=S)NCCC(c2ccccc2)c2ccccc2)c1,1.73%
23,Cn1c(=O)c2c(ncn2CC(COCc2ccc(Cl)cc2)OCc2ccc(Cl)cc2)n(C)c1=O (centres unmarked),-51.1%

row,SMILES,"hERG current change (%, negative = inhibition) at 10uM"
1,Cc1cccc(NC(=O)NC2(C)CCS(=O)(=O)C2)c1 (centres unmarked),6.52%
2,COc1ccc(CC(=O)OCCN(C)C)cc1.Cl,11.8%
3,Cc1cc(N2CCCC(C(=O)Nc3cccc4ccccc34)C2)n2ncnc2n1 (centres unmarked),-61.9%
4,Cc1ccc(S(=O)(=O)N2CCN(C(=O)COC(=O)CSc3cc(C)ccc3C)CC2)c(C)c1,-6.13%
5,Cc1ccc(S(=O)(=O)Cc2ccc(C(=O)N3CCN(c4cccc(C)c4C)CC3)o2)cc1,-7.95%
6,O=C(OCC(=O)N(Cc1ccccc1)Cc1ccccc1)c1ccccc1O,5.67%
7,COc1ccc(/C=C(/NC(=O)c2ccccc2)C(=O)NC(Cc2c[nH]c3ccccc23)C(=O)O)cc1 (centres unmarked),14.5%
8,Cc1ccc(NC(=S)N2CCN(CCN3C(=O)c4cccc5cccc(c45)C3=O)CC2)cc1,-1.29%
9,CC(=O)Nc1ccc(S(=O)(=O)NCCC(=O)OCc2ccc([N+](=O)[O-])cc2)cc1,-57.4%
10,O=C(COC(=O)c1ncc(Cl)c(Cl)c1Cl)NNC(=O)c1ccccc1,-1.26%
11,CCCCOc1ccc(CSC(=N)N)cc1Cl.Cl,-21.9%
12,Cc1cc(Cl)c(S(=O)(=O)Nc2ccc(Cl)cn2)cc1OCC(N)=O,-2.03%
13,N/C(=N\N=C\c1ccco1)SC1CC(=O)N(c2ccccc2)C1=O (centres unmarked),17.1%
14,O=C(Nc1nc2ccccc2s1)C1CC(=O)N(c2ccccc2)C1 (centres unmarked),-11.2%
15,O=C(c1cccc(C(F)(F)F)c1)N1CCC(O)(CS(=O)(=O)Cc2ccc(Cl)cc2)CC1,17.5%
16,Cn1c(C(=O)N2CCCC(C(=O)c3ccc(C(F)(F)F)cc3)C2)cc(=O)n(C)c1=O (centres unmarked),-71.7%
17,Cn1c(-c2ccc(F)cc2)cnc1NCc1ccccc1,-46.7%
18,COc1ccc(NC(=O)N(CCO)Cc2cc3c(C)cc(C)cc3[nH]c2=O)cc1,-15.3%
19,CCCCn1c(N)c(N(CCOC)C(=O)CSc2ccccc2C)c(=O)[nH]c1=O,-26.6%
20,COC(=O)c1ccccc1NC(=O)CN1CCN(Cc2ccccc2)CC1,-74.5%
21,COn1c(=O)c(=O)n(OC)c2ccccc21,-3.45%
22,Cc1ccc(Oc2ncc(CN3CCOCC3)s2)cc1,3.3%
23,Cc1nnc2ccc(-c3cccc(NS(C)(=O)=O)c3)nn12,-17.1%

row,SMILES,"hERG current change (%, negative = inhibition) at 10uM"
1,COc1ccc(OC)c(-c2nc(C(=O)NCC3CCCO3)cc3c2[nH]c2ccccc23)c1 (centres unmarked),-59.1%
2,COc1ccc(CN2CCC(c3nc4ccc(Cl)cc4[nH]3)CC2)cc1,-76.3%
3,CC(C)C(NC(=O)C1CCCCC1)C(=O)Nc1ccncc1 (centres unmarked),9.18%
4,Fc1ccc(C2CC(c3ccccc3)n3ncnc3N2)cc1 (centres unmarked),-29.3%
5,CC1CC(C)CN(C(=O)CCC(=O)Nc2nnc(C3CCCCC3)s2)C1 (centres unmarked),14.2%
6,CN(C)c1cc(NC(=O)CN2CCCC2)c2ccccc2n1.O=C(O)C(=O)O,-10.3%
7,COc1ccccc1CC(=O)N1CCC(CCC(=O)NC2CC2)CC1,13.8%
8,COc1ccc(C(=O)COC(=O)CNC(=O)c2ccc(OC)cc2)cc1,-52.6%
9,COc1ccc(NC(=O)CN(C)C(=O)c2ccc3[nH]c4c(c3c2)CC(C)CC4)cc1 (centres unmarked),7.28%
10,CN1CCN(C2=NC(=O)/C(=C/c3ccccc3OS(=O)(=O)c3ccccc3)S2)CC1,-76.1%
11,Cc1cc(C)n(-c2nnc(N3CCN(c4ccccc4)CC3)nn2)n1,-16%
12,O=[N+]([O-])c1ccc(OC/C=C2\Oc3ccc([N+](=O)[O-])cc3C2N2CCOCC2)cc1 (centres unmarked),-71.7%
13,O=C(CN1CCC(n2nnc3cc(F)ccc32)CC1)NC1CCCCC1,-32.8%
14,CC(C)CCNC(=O)c1cc(S(=O)(=O)N2CCc3ccccc32)cn1C,10.2%
15,COC1CCN(C(=O)CC2C(=O)NCCN2CC2CCCCC2)CC1 (centres unmarked),13.3%
16,CC(C)(C)OC(=O)N1CCC(c2c(C(=O)N3CCN(C(=O)c4ccco4)CC3)cnn2-c2cccc(Cl)c2)CC1,-65.6%
17,CCOC(=O)C1CCN(C(=O)CN2C(=O)CSc3ccc(S(=O)(=O)N4CCOCC4)cc32)CC1,-22.6%
18,Cc1csc(NC(=O)c2cc3c(s2)-c2ccccc2OC3)n1,3.36%
19,CCSc1nc2ccccc2c(=O)n1CCc1ccc(OC)c(OC)c1,14.9%
20,Cc1ccc(S(=O)(=O)c2cc3c(=O)n4cccc(C)c4nc3n(C3CCCCC3)c2=N)cc1,15.7%
21,COc1ccc(CCNS(=O)(=O)c2ccc(Cl)cc2)cc1OC,-6.54%
22,Cc1nonc1OCCN1CCN(c2ccc([N+](=O)[O-])cc2)CC1,-98.3%
23,Cc1nc2cc(C(F)(F)F)ccc2n1C1CCN(CC(=O)N2CCCC2)CC1,-13.1%

row,SMILES,"hERG current change (%, negative = inhibition) at 10uM"
1,COc1ccc(C2CC(c3cccs3)=NN2C(=O)CSc2nnc(N)s2)cc1OC (centres unmarked),-4.6%
2,CCCn1c(NCc2ccc3c(c2)OCO3)nc2ccccc21,12.6%
3,Clc1ccc(-c2[nH]ncc2N=Nc2ccccc2)cc1,15.3%
4,O=C(c1cn(Cc2ccccc2)nc1-c1cccnc1)N1CCN(Cc2c(F)cccc2Cl)CC1,-4.33%
5,O=C(NCc1cccs1)C1CCN(S(=O)(=O)c2ccc(Br)s2)CC1,-14.8%
6,CCCCCc1cc(=O)oc2c(C(CCN3CCN(c4ccccc4)CC3)c3ccc(N(C)C)cc3)c(OC)cc(OC)c12 (centres unmarked),5.51%
7,CC1Cn2c(nc(=O)c3c2NCN(CCc2ccccc2)C3)S1 (centres unmarked),13.5%
8,c1coc(C2Nc3ccccc3C3OCCC23)c1 (centres unmarked),6.63%
9,O=C(CSCc1ccc([N+](=O)[O-])cc1)NCCSCc1ccccc1,-70.1%
10,CC(=O)NC(Cc1ccc(F)c(F)c1)C(=O)NC1CCN(c2c(Cc3ccccc3)c(C)nc3ncnn23)CC1 (centres unmarked),-58.7%
11,CC(=O)OC1CC(c2cc(C(C)(C)C)c(O)c(C(C)(C)C)c2)=NO1 (centres unmarked),0.755%
12,Cc1cccc(C)c1OC1(c2ccccc2)OC(=O)c2ccccc21 (centres unmarked),10.9%
13,CC(c1ccccc1)C1CC(=O)N(Cc2ccco2)C1=O (centres unmarked),25.9%
14,O=C(NCCCNc1ccc(C(F)(F)F)cc1[N+](=O)[O-])c1cc(F)c(F)cc1Cl,-15.7%
15,CCn1c(CNC(=O)COc2ccc(C(C)C)cc2)nnc1SCC(=O)Nc1ccc(F)cc1,-49.4%
16,CC(C)(C)c1ccc(C(=O)N/C(=C\c2cccs2)C(=O)N2CCOCC2)cc1,-7.22%
17,CCN(C(=O)COc1ccccc1)c1nnc(-c2cccnc2)s1,8.69%
18,Oc1cccc(CCC2CCCCN2Cc2cn[nH]c2-c2ccc3c(c2)OCO3)c1 (centres unmarked),-66.2%
19,O=C(COC(=O)Cc1ccsc1)NCc1ccc(Cl)cc1,10.6%
20,CC(C)NC(=O)c1sc2c(c1C(=O)Nc1cccnc1)CCCC2,-69.7%
